# Screening data as filed in PubChem.
# Hits are enriched below; roughly 19% of the tested compounds scored in any of these assays.
# TDP1 cell noCPT – qHTS for Inhibitors of human tyrosyl-DNA phosphodiesterase 1 (TDP1): qHTS in cells in absence of CPT; DT40 Tdp1-/- hTDP1 cells, no CPT, ATP luminescence, 48 h; Potency, µM (doses to about 46.2 µM), for inactives: at the top dose activity change, negative = growth inhibition, hits mostly inhibitors; 15% of 420,000 active; also: potency is read from the fitted curve at half-maximal effect; nearly all actives have a fitted effect of over 55% in size
#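 Readout: luminescence from CellTiter-Glo after 30 min in the dark at RT. Cells: DT40 Tdp1-/- with stable hTDP1, 400/well. Exposure: compounds alone, ≥48 hr, 37 °C.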
# HT1080NT lethal – qHTS for induction of synthetic lethality in tumor cells producing 2HG: qHTS for the HT-1080-NT fibrosarcoma cell line. HT-1080-NT fibrosarcoma viability, CellTiter-Glo ATP luminescence, 48 h. Potency, µM (series often up to 46.1 µM), without a hit: at the highest dose activity, negative = less viability, actives largely listed as cytotoxic. 1.6% of 360,000 active. AID 686970, 2013;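 also: NT is the 2HG producing partner of a matched IDH1 knockdown line; potency is read from the fitted curve at half-maximal effect; 0% = DMSO-treated cells and -100% = media-only wells without cells; nearly all actives have a fitted effect of over 55% in size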
#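 Compounds were tested in concentration-response format on HT-1080-NT cells for 48 hours at 37 degrees C. Cell viability came from CellTiter-Glo luminescence; curves were classified by r2, response magnitude and activity.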
# uPA surface inh – qHTS for Inhibitors of Cell Surface uPA Generation | cell surface uPA generation assay, qHTS | 0.31% of 330,000 active | Potency, µM (highest dose often 38.3 µM), without a hit: at the highest dose activity change, negative = inhibition, actives largely listed as inhibitors; active = well fitted inhibition curve with a large enough effect; inconclusive = small, poorly fitted or top-dose-only effect; inactive = no such curve, though single readings can be large or run the other way; tested in mouse RAW 264.7 cells; also: potency is read from the fitted curve at half-maximal effect; nearly all actives have a fitted effect of over 55% in size
# HT1080 IDH1KD tx – qHTS for induction of synthetic lethality in tumor cells producing 2HG: qHTS for the HT-1080-IDH1KD cell line; Potency, µM (highest dose often 46.1 µM), without a hit: at the highest dose activity, negative = toxicity, actives largely listed as cytotoxic; HT-1080 IDH1 knockdown viability, ATP luminescence, 48 h; AID 686971, 2013; 2% of 360,000 active;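 also: potency is read from the fitted curve at half-maximal effect; 0% = DMSO wells and -100% = cell-free medium wells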
#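 In this qHTS, HT-1080 cells depleted of IDH1 are exposed for 48 h at 37 °C to compound titrations. Toxicity is scored from CellTiter-Glo luminescence, with DMSO as full viability and medium alone as none.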
# DT40 TDP1 CPT – qHTS for Inhibitors of human tyrosyl-DNA phosphodiesterase 1 (TDP1): qHTS in cells in presence of CPT | Potency, µM (top dose mostly 46.2 µM), inactives show at the highest dose activity change, negative = growth inhibition, usual class: inhibitors | 12% of 420,000 active | AID 686979, 2013 | chicken DT40 Tdp1-/-;hTDP1 cells + 20 nM CPT, ATP luminescence, 48 h; also: potency is read from the fitted curve at half-maximal effect; nearly all actives have a fitted effect of over 55% in size
#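 Chicken DT40 Tdp1-/- cells complemented with human TDP1, 400 cells/well, exposed to compounds plus 20 nM camptothecin for at least 48 h at 37 C; viability read as ATP content by CellTiter-Glo luminescence.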
# IL1B secr inh – qHTS for Inhibitors of Inflammasome Signaling: IL-1-beta AlphaLISA Primary Screen. activity change, % at 57.5 µM. 4.7% of 360,000 active. THP-1 LPS/ATP IL-1B secretion, AlphaLISA, 16 h; active compounds read low. AID 743279, 2014; in the data active = activity change below about -50%; inconclusive = mostly about -30% to -49%
#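 THP-1 cells pretreated 1 hr with compounds (up to 57.5 uM final), then stimulated with LPS (250 ng/mL final) plus ATP (1.25 mM final); secreted IL-1B measured by AlphaLISA after 16 hr, decreased signal indicating inhibition.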
# * marks the source's active call; other numbers are inactive results; i = inactive; ? = inconclusive; . = not tested or not shown; [ ] = dose if it differs, or a comment. Unless noted, calls follow the shape of the dose curve; as a rule, active = well fitted curve in the direction sought with a large enough effect; inconclusive = small, poorly fitted or top-dose-only effect, or another doubt; inactive = no such curve, though single readings can be large; an effect the other way counts as inactive or inconclusive. Unless noted, % is scaled to controls: 0 for no effect and ±100 for the full control effect.
SMILES,TDP1 cell noCPT,HT1080NT lethal,uPA surface inh,HT1080 IDH1KD tx,DT40 TDP1 CPT,IL1B secr inh
O=C(c1cc(-c2cccnc2)nc2ccc(Br)cc12)N1CCN(c2ncccn2)CC1,18.4µM*,-6.0%,-4.0%,-7.3%,?,-5.6
COc1ccc(-c2coc3c(C(=O)NCc4ccco4)cccc23)c(C)c1,?,18.4µM*,.,?,18.4µM*,-26.1
CCCCn1c(SCC(=O)Nc2cc(C(F)(F)F)cc(C(F)(F)F)c2)nnc1C(CC)N(C)C (configuration not stated),20.6µM*,-25.1%,-1.5%,-22.7%,23.1µM*,-9.2
Fc1cccc(Cc2c(-c3ccco3)nc3c4ccccc4ccn23)c1,6.51µM*,?,.,?,6.51µM*,-3.0
CC(C)=C(C)c1cc2nc(NCCCN(C)C)n(C)c(=O)c2s1,-21.7%,-25.9%,.,?,0.2%,-25.7
Cc1ccc(OCC(=O)N/N=C\c2cn(C)c3ccccc23)c([N+](=O)[O-])c1,14.6µM*,-8.3%,-4.0%,-2.3%,?,16.0
CCN(c1ccccc1)S(=O)(=O)c1ccc(Cl)c(NC(=O)COC(=O)c2cccc(OC)c2O)c1,18.4µM*,9.0%,-0.9%,16.0%,?,0.0
CCOc1ccc(CC(=O)Nc2cccc(-c3nc4cccnc4s3)c2C)cc1,-6.0%,.,.,.,-15.3%,.
CCOc1ccc2nc(N3CCCC(C(=O)NCCCN4C(C)CCCC4C)C3)sc2c1 (configuration not stated),?,?,-8.5%,?,?,-69.7*
COC(=O)CC(=O)CSc1nc2cc(C(=O)NCC(C)C)ccc2c(=O)n1CCc1ccccc1,20.6µM*,.,.,.,?,.
CCOc1ccc(N(CC(=O)Nc2ccc(C)c(F)c2)C2=NC3CS(=O)(=O)CC3S2)cc1 (configuration not stated),4.5%,24.5%,-21.7%,?,-19.1%,-15.8
CN(C)C(CNc1ccc(S(C)(=O)=O)cc1[N+](=O)[O-])c1ccccc1 (configuration not stated),-15.4%,-1.3%,-5.0%,-16.4%,0.9%,0.2
CC(NC(=O)c1c(N)[nH]c(C(=O)c2ccccc2)c1-c1ccccc1Br)c1cccc2ccccc12 (configuration not stated),?,?,.,?,?,-11.8
Cc1ccc(OCc2cc(C(=O)N(C)Cc3cnc4ccccn34)no2)cc1C,11.6µM*,0.0%,-8.8%,-29.3%,14.6µM*,-23.7
Cc1cccc(NC(=O)CSc2nc(C3CCCC3)nc3c2c(=O)n(C)c(=O)n3C)c1C,-6.7%,.,.,.,-14.0%,.
O=C(CSc1nccn1-c1ccc(Cl)cc1)N1CCCc2ccccc21,14.6µM*,-0.5%,1.1%,0.2%,?,-11.2
COc1ccc(C2=NS(=O)(=O)N(C)C(C(=O)Nc3cc(C)ccc3O)=C2)cc1OC,5.17µM*,-1.0%,-4.8%,1.5%,7.31µM*,-19.9
O=C(CCl)N1c2ccccc2SCC1c1ccccc1 (configuration not stated),3.26µM*,4.61µM*,-17.6%,5.8µM*,2.59µM*,-105.0*
O=C(CSc1nc2ncccc2o1)Nc1ccc(Cl)cc1F,?,.,.,.,-5.9%,.
CCCCNC(=O)C1CCC(Cn2c(=O)c3sccc3n(CC(=O)N3CCCC3)c2=O)CC1 (configuration not stated),-16.6%,.,.,.,-3.6%,.
COc1cc2c(=O)c(C(=O)c3ccc(C)c(C)c3)cn(Cc3ccccc3)c2cc1OC,?,.,.,.,14.6µM*,.
Cc1ccc2c(c1)c1c(c(=O)n(-c3ccccc3C)c(=O)n1Cc1cccc(F)c1)n2C,9.2µM*,.,.,.,13µM*,.
COc1ccc(-c2coc3c(C(=O)NCc4cccc(Cl)c4)cccc23)c(C)c1,14.6µM*,?,.,-5.7%,14.6µM*,-11.0
CC1=CC2(C)NC(=O)C(C)C12 (configuration not stated),8.0%,1.6%,.,5.4%,4.2%,16.0
O=C(CSc1ccc2ccccc2c1)Nc1ccncc1,14.6µM*,-23.0%,0.2%,-24.6%,?,-0.2
SMILES,TDP1 cell noCPT,HT1080NT lethal,uPA surface inh,HT1080 IDH1KD tx,DT40 TDP1 CPT,IL1B secr inh
COc1ccc(OC)c(CNC(=O)C(C)n2nc(C)c3c(C)n(-c4ccccc4)nc3c2=O)c1 (configuration not stated),-1.4%,-5.5%,-1.2%,-7.1%,-13.3%,9.1
CCOc1ccc(NC(=O)Cn2cc(C(=O)c3ccc(CC)cc3)c(=O)c3cc(C)ccc32)cc1,-24.3%,.,.,.,-12.4%,.
CCOc1ccc(NC(=O)CCC(=O)N/N=C2\CCCc3ccccc32)cc1,0.6%,-3.9%,-1.3%,-6.1%,-5.0%,i
NC(=O)c1ncn([C@@H]2O[C@H](CO)[C@@H](O)[C@H]2O)c1N,-0.5%,.,.,.,-2.7%,.
CSc1cccc(NC(=O)OC2CCCCCCCCCCC2)c1,20.6µM*,4.5%,?,11.3%,?,-7.1
CCCC(C)NC(=O)c1sc2nc3n(c(=O)c2c1C)CCC3 (configuration not stated),2.7%,5.7%,-1.1%,5.9%,-20.3%,4.6
Cn1/c(=N\NC(=O)c2ccccc2Cl)sc2ccccc21,-9.0%,10.7%,0.2%,13.8%,2.2%,-2.9
O=c1[nH]c(Nc2ccc3c(c2)OCCO3)nnc1Cc1ccc(Cl)cc1,?,-2.3%,3.4%,17.6%,?,-10.7
O=C(c1ccc(CNS(=O)(=O)c2ccc(F)cc2)cc1)N1CCCCCC1,14.6µM*,3.1%,.,3.0%,?,19.8
O=C(Cc1ccccc1)Nc1ccc2oc(-c3cccnc3)nc2c1,-23.8%,8.3%,4.7%,11.4%,-21.5%,23.1
CCOC(=O)N1CCc2c(sc3c2C(=O)NC(c2ccccc2)N3)C1 (configuration not stated),3.26µM*,?,-14.1%,14.6µM*,6.51µM*,0.0
COc1ccccc1-c1ccnc(-n2ncc(C(=O)N(C)CCc3ccccn3)c2C)n1,8.0%,.,.,.,8.2%[9.04 µM],.
CCOC(=O)Cn1cc(/C=C/[N+](=O)[O-])c2ccccc21,23.1µM*,?,10µM*,?,14.6µM*,-50.7*
